Compound activity deposited in PubChem BioAssay by University of Kansas High Throughput Screening Laboratory.
In the library only some 3.6% were active in any assay of this set; here they are far more common.
Pf apPOL inh = Pf-apPOL DNA polymerase inhibition; hit rate 0.25% among 210,000; Recombinant Pf-apPOL, molecular beacon fluorescence, 1.5 h; inhibition, % at 10 µM; AID 1794808
mHTT CaM bind = inhibitors of human mutant huntingtin-calmodulin interaction; P42858; AlphaScreen His-mHTT/GST-CaM binding, luminescence; inhibition, % at 15 µM; hit rate 3.6% among 190,000;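 note: 0% = both proteins with DMSO and 100% = one protein alone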
Starred values were filed as active, the others as inactive; i = inactive; / = not tested or not shown. Cut-off read from the data, not from the text of the source: active = inhibition above about 50%; inactive = the rest.

SMILES	Pf apPOL inh	mHTT CaM bind
CC1(C(=O)NC2CCCCC2)Cc2ccccc2C(=O)N1Cc1ccccc1 (stereo not drawn)	-4	-6
COc1ccc(CCC(=O)Nc2cccc(NC(=O)CCc3ccc(OC)cc3)n2)cc1	-5	4
C=CCn1c(SCC(=O)c2ccc(F)cc2)nnc1-c1cccs1	-8	0
CC(=O)NC1=C(N2CCN(c3ccccc3)CC2)C(=O)c2ccccc2C1=O	-7	45
CC(=O)Nc1ccc(S(=O)(=O)N2CCN(c3cc(OC(C)C)nc(C)n3)CC2)cc1	-2	-11
NS(=O)(=O)c1ccc2c(c1)C1C=CCC1C(C(=O)O)N2 (stereo not drawn)	-1	40
COc1ccc(/C=C2\C(=O)Nc3ccc(Cl)cc32)cc1OC	-11	74*
CCOC(=O)C(=O)N1CCN(c2ncnc3c2nnn3C)CC1	-3	-14
CC(Cc1nsc(Nc2ccccc2)n1)=NNc1cc(Cl)ccc1Cl	0	/
O=C(Nc1cccc(C(F)(F)F)c1)c1ccccc1Br	-5	-26
Cc1oc(C)c2c(=O)cc(-c3ccc4c(c3)OCO4)cc(O)c12	6	53*
O=S(=O)(NCCNc1ccc(Nc2ccccn2)nn1)c1ccccc1C(F)(F)F	-5	97*
COc1ccc(CN2CCCC2c2cc(C(C)C)on2)cc1CN1CCOCC1 (stereo not drawn)	-2	18
CCCOc1ccc(/C=c2\sc3nc(-c4ccncc4)nn3c2=O)cc1OCC	5	7
O=c1oc2c(CN3CC4CC(C3)c3cccc(=O)n3C4)c(O)ccc2cc1-c1ccccc1 (stereo not drawn)	-66	20
CCn1cc(C(=O)NCCC(C)C)c(=O)c2ccc(C)nc21	-1	1
CSc1cccc(NC(=O)N2CC3CCCN3c3ccccc32)c1 (stereo not drawn)	-2	81*
CC(Oc1ccccc1)C(=O)N1CCN(CCNC(=O)c2ccc3c(c2)OCO3)CC1 (stereo not drawn)	-6	-1
Cc1nc(CCNC(=O)C2CCCN2S(=O)(=O)c2cccc(C(F)(F)F)c2)cs1 (stereo not drawn)	-3	2
COc1cccc(Oc2nc3c(c(=O)n(C)c(=O)n3C)n2Cc2c(F)cccc2Cl)c1	-2	0
COc1ccc(C2C=C(c3cccc(Br)c3)Nc3nnnn32)cc1OC (stereo not drawn)	4	65*
Cc1ccc(C(=O)N2N=C(c3ccc(Cl)cc3)CC2(O)C(F)(F)F)cc1 (stereo not drawn)	-4	35
Cc1ccc(N2C(=O)CC(C3CCCC=C3N3CCCCC3)C2=O)cc1 (stereo not drawn)	5	-7
O=C(NCc1nc2ccccc2[nH]1)c1csc(Nc2ccccc2)n1	-6	19
CCc1nc(-c2ccc(-n3ccc(C(=O)NCc4ccc(F)c(Cl)c4)n3)cc2)no1	-9	-4
SMILES	Pf apPOL inh	mHTT CaM bind
CCOC(=O)CC(N)c1cccs1 (stereo not drawn)	-1	-2
O=C(Nc1nc(-c2cc(Cl)ccc2Cl)cs1)c1ccc(N2C(=O)CCC2=O)cc1	0	-6
COc1ccc(C(C)NC(=O)c2cc(NC(C)=O)cc3nc(C)ccc23)cc1 (stereo not drawn)	42	54*
CCn1ccc2sc(C)c(C(=O)N3CCC(Cc4ccccc4)CC3)c2c1=O	-2	80*
CCOC(=O)CCC(=O)Nc1nnc(-c2csc(C)n2)o1	2	61*
Brc1ccc2c(c1)c1c3n2CCNC3CCC1 (stereo not drawn)	2	75*
O=C(Cc1c[nH]c2ccccc12)N(Cc1cccs1)C1(C(=O)NC2CCCC2)CCCCC1	-6	0
O=C(ON1C(=O)C2C3C=CC(O3)C2C1=O)c1cccnc1Oc1ccccc1 (stereo not drawn)	77*	/
CCCn1cc(S(=O)(=O)Nc2ccc(Cl)cc2F)c2cccnc21	13	39
Cc1ccnc(NC(c2ccc3c(c2)OCO3)c2ccc3cccnc3c2O)c1 (stereo not drawn)	1	99*
Cc1cc2nc(N=C(N)NC(=O)NC3CCCCC3)nc(C)c2cc1C	11	5
COC(=O)c1c[nH]c2ccccc12	3	/
O=C1CCCC(=O)N1c1ccc(N2CCN(c3cccc(C(F)(F)F)c3)CC2)c([N+](=O)[O-])c1	-17	13
CC(C)C[C@@H](CN=[N+]=[N-])N1CCN(CCc2ccccc2)CCC1=O	-6	71*
COc1ccc(OCCCC(=O)Nc2c(C)cccc2C)cc1	6	-14
O=C(O)C1Nc2c(O)cc(Cl)c([N+](=O)[O-])c2C2C=CCC12 (stereo not drawn)	-5	90*
O=C1C(=O)N(CCCCN2C(=O)C(=O)c3ccccc32)c2ccccc21	2	7
CC1C(=O)N(Cc2cn(CCC3OCCO3)nn2)CCS(=O)(=O)N1Cc1ccc(-c2cccc(CO)c2)cc1 (stereo not drawn)	-5	15
CCOc1ccc(CNS(=O)(=O)c2ccc3[nH]c4c(c3c2)CCCCC4)cc1	-1	55*
CCc1c(C)c(C#N)c2nc3ccccc3n2c1NCCCN(CC)CC	82*	-2
CC(=O)N(C)c1ccc(OCC(O)Cn2c3ccccc3c3ccccc32)cc1 (stereo not drawn)	-10	73*
Cc1nccn1-c1ccc(N2CCN(S(=O)(=O)Cc3ccccc3)CC2)nn1	4	-2
C(=C\c1ccccc1)/C1=Nc2ccccc2NC(c2ccccc2)C1 (stereo not drawn)	-5	81*
O=C(CN1C(=O)C(c2ccccc2)=NC12CCCCCC2)Nc1ccccc1	1	45
CC(C)(C)n1nc2c(c1NC(=O)c1cccc(C(F)(F)F)c1)CS(=O)(=O)C2	3	6
SMILES	Pf apPOL inh	mHTT CaM bind
C=CCN(C(=O)Nc1ccc([N+](=O)[O-])cc1)c1nnc(-c2ccc(Cl)cc2)s1	1	0
O=C1NC(c2ccccc2F)Nc2sc3c(c21)CCCC3 (stereo not drawn)	-2	0
O=C1OC(c2cc([N+](=O)[O-])ccc2Cl)=N/C1=C\c1cccc([N+](=O)[O-])c1	-9	2
COc1ccc(-c2ccc(C)cc2)cc1[C@H]1[C@H]2C=CC[C@@H](C)[C@@H]2C(=O)N1Cc1ccccc1	-4	-2
CCN(CC)C(C)CN1c2ccccc2Sc2ccccc21 (stereo not drawn)	-3	/
CC(=O)N1CCN(C(=O)c2cc3c(s2)CN(C2CC2)C3)CC1	-4	10
Cc1cccc(NC(=O)N2CCc3nc(-c4ccc(Cl)cc4)ncc3C2)c1C	-11	-5
COc1cc(C(=O)Nc2nc(-c3ccccn3)cs2)cc(OC)c1OC	5	100*
CN(C)c1ccc(/C=C/C=C2/SC(=N)NC2=O)cc1	2	62*
Cc1ncc2c(n1)CCN(C(=O)c1ccc(C(F)(F)F)cc1)C2	0	-7
CC(=O)Nc1ccc(C2C(C#N)=C(N)Oc3cc(N(C)C)ccc32)cc1 (stereo not drawn)	-3	15
O=C(Cn1[nH]c2c(cnc3ccc(Cl)cc32)c1=O)Nc1ccc(F)cc1F	-3	66*
Cc1ccc(NC(=O)c2cc(N3C(=O)C=CC3=O)ccc2Cl)cc1C	-4	92*
COC(=O)Oc1c(Cl)cc2oc(=O)sc2c1[N+](=O)[O-]	9	81*
